Screens (PubChem BioAssay)
This is a sample that favours compounds with a hit; in the whole collection about 2.9% have one here.
Nrf2 block: Nrf2 qHTS screen for inhibitors. Potency, µM (doses to about 46 µM), most hits filed as inhibitors. 360,000 compounds, 2.1% hits. A549 ARE-Fluc reporter, luciferase luminescence, 18-24 h; further: nearly all actives have a fitted effect of over 60% in size
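Nrf2 activity is the BugLite luminescence, read 15 min after reagent at room temperature, following CellTiter-Fluor cytotoxicity readout (30 min, 37C). Compound titrations were applied for 18-24 h to 5000 A549 ARE_Fluc cells/well in 5% FBS OPTI-MEM.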
A549 tox: Nrf2 qHTS screen for inhibitors: counterscreen for cytotoxicity | AID 504648, 2011 | 390,000 compounds, 0.16% hits | Potency, µM (titrated, usually from 46 µM), actives largely listed as inhibitors | A549 ARE-Fluc cells, CellTiter-Fluor viability, 18-24 h
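A549 ARE-Fluc cells in 5% FBS OPTI-MEM, 5000 cells/well, rested 2 h then exposed to compounds in concentration-response for 18-24 h at 37 °C. Viability by CellTiter-Fluor fluorescence (Ex 405/Em 525) after 30 min; luciferase luminescence (BugLite, 15 min, RT) read afterwards.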
ATXN2 expr inh: Primary qHTS for Inhibitors of ATXN expression. HEK-293 ATXN2-luciferase reporter, luminescence, 24 h. Potency, µM (series often up to 57 µM), most hits filed as inhibitors. 360,000 compounds, 0.72% hits. AID 1745845, 2022; further: nearly all actives have a fitted effect of over 55% in size
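qHTS (up to 57 uM final) was run with 24 h compound exposure of reporter cells at 37 °C. Each well was multiplexed: SteadyGlo luminescence measured ATXN2-luciferase expression after a fluorogenic Gly-Phe-AFC viability readout (25 uM final).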
Nrf2 activator: qHTS of Nrf2 Activators. AREc32 ARE-luciferase reporter (MCF7-derived line), luminescence, 24 h. 410,000 compounds, 0.31% hits. AID 624171, 2012. Potency, µM (series often up to 46.1 µM), most hits filed as activators; further: nearly all actives have a fitted effect of over 65% in size
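ARE-driven firefly luciferase activity in AREc32 cells measured after a 24 hr compound exposure at 37 deg C, using Steady-Glo reagent and a 30 min room-temperature hold.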
S2 tox: Viability Counterscreen for Primary qHTS for Inhibitors of ATXN expression; S2 cells (HEK-293 line with an ATXN2-luciferase reporter) viability, CellTiter-Fluor protease fluorescence, 24 h; Potency, µM (top dose mostly 56.7 µM), actives largely listed as cytotoxic; 400,000 compounds, 0.49% hits; further: nearly all actives have a fitted effect of over 40% in size
Large screens that a line does not name were inactive. The call rests on the fitted dose curve; in most records, active means well fitted curve in the direction sought with a large enough effect; inconclusive means small, poorly fitted or top-dose-only effect, or another doubt; inactive means no such curve, though single readings can be large; an effect the other way counts as inactive or inconclusive.

CCN(Cc1ccccc1)c1ccc(N=Nc2nn(C)c(C)c2[N+](=O)[O-])cc1	A549 tox 16µM, S2 tox inconclusive
NC(Cc1ccc(C(F)(F)F)cc1)c1csc(Nc2ccc(C(=O)NCCCO)cn2)n1 (stereo unspecified)	ATXN2 expr inh inconclusive, S2 tox inconclusive (no result: Nrf2 block, A549 tox)
CCCOc1ccc(NC(=O)CC2C(=O)N(CC)C(=S)N2Cc2cccs2)cc1 (stereo unspecified)	Nrf2 block inconclusive
C=C1C(=O)[C@]23C[C@H]1CCC2[C@@]1(C)C(C[C@@H]3O)[C@](C)(C(=O)OC)CC[C@@H]1OC(C)=O (stereo partly specified)	ATXN2 expr inh 2.5µM, S2 tox 2.8µM (no result: Nrf2 block, A549 tox)
CCN(CC)c1ccc(/C=N/Nc2nc3ccccc3[nH]2)cc1	Nrf2 block inconclusive, A549 tox inconclusive, Nrf2 activator inconclusive, S2 tox 5.62µM (no result: ATXN2 expr inh)
COc1ccc(-c2csc(NC(=O)C3CC(=O)N(Cc4ccco4)C3)n2)cc1 (stereo unspecified)	Nrf2 block inconclusive
Cc1ccc(S(=O)(=O)Nc2ccc3nc(N)sc3c2)cc1	Nrf2 block 7.3µM
C#CCOCCOCCOCCNc1nc(N2CCN(C(=O)CCCCCCCCCCNC(=O)[C@H]([C@@H](C)CC)n3cc(CCCCCN)nn3)CC2)nc(N2CCN(C(=O)CCCCCCCCCCNC(=O)[C@@H]([C@H](C)O)n3cc(C)nn3)CC2)n1	Nrf2 block inconclusive, A549 tox inconclusive, ATXN2 expr inh 15.8µM, S2 tox 15.8µM
Cc1ccc(Cl)cc1NC(=S)N/N=C/c1cccc2ccccc12	S2 tox inconclusive
Cc1nn(CC(=O)NNC(=S)Nc2ccccc2)c(C)c1[N+](=O)[O-]	none (no result: Nrf2 block)
Fc1ccc(C2=CC(c3ccco3)n3nnnc3N2)cc1 (stereo unspecified)	Nrf2 block inconclusive, Nrf2 activator 12.6µM
CCC1(C)Cc2c(C#N)c(N)n(N)c(=S)c2CO1 (stereo unspecified)	none
COc1ccccc1S(=O)(=O)N1CCN(c2nc(-c3cccs3)nc3ccccc23)CC1	none (no result: ATXN2 expr inh, Nrf2 activator, S2 tox)
CN(C(=O)c1cccc(NC(=O)Cc2ccc(NC(=O)C3CCCN(C(=O)CCc4ccccc4)C3)cc2)c1)C1CCCC1 (stereo unspecified)	Nrf2 block 20.6µM, A549 tox inconclusive, ATXN2 expr inh inconclusive, S2 tox inconclusive
Cc1noc(C)c1C(=O)Nc1nc(-c2cccs2)cs1	Nrf2 block inconclusive, Nrf2 activator 15.8µM (no result: ATXN2 expr inh)
CCn1cc(CNC(=O)c2ccc(OC3CCN(Cc4ccccn4)CC3)cc2)cn1	Nrf2 block 11.6µM
c1ccc(N(c2ccccc2)c2nc(N3CCCC3)nc(-n3ccnc3)n2)cc1	Nrf2 block 23.1µM, A549 tox inconclusive, S2 tox inconclusive
COC(=O)c1ccc(C2/C(=C(/O)c3ccc4c(c3)CC(C)O4)C(=O)C(=O)N2CCN2CCOCC2)cc1 (stereo unspecified)	Nrf2 block inconclusive
O=C(Nc1ccc(F)cc1)c1cc(S(=O)(=O)Nc2ccc(F)cc2)cs1	Nrf2 block 18µM, A549 tox inconclusive
COc1ccc(CCN(C)C(=O)c2cc(S(=O)(=O)N3CCCCCC3)ccc2OC)cc1OC	Nrf2 block inconclusive
Cc1ccc(C)c(S(=O)(=O)N2CCCC2CNC(=O)c2ccc([N+](=O)[O-])cc2)c1 (stereo unspecified)	Nrf2 block 18µM, ATXN2 expr inh inconclusive
CN(C)CCNc1ncnc2c1sc1nc(N3CCOCC3)c3c(c12)CC(C)(C)SC3	A549 tox inconclusive, ATXN2 expr inh 20µM, S2 tox inconclusive
C[C@H](CO)N1C[C@H](C)[C@@H](CN(C)Cc2ccc(Cl)c(Cl)c2)Oc2c(NC(=O)CCC(F)(F)F)cccc2C1=O	Nrf2 block 18.4µM, ATXN2 expr inh inconclusive, S2 tox inconclusive
CCOC(=O)Nc1sc2c(c1C(=O)OCC)CCC2	none
CCc1ccc(OCC(=O)Nc2ccc3c(c2)c2ccccc2n3CC)cc1	Nrf2 block inconclusive
COc1ccc(CCNc2nc(=O)[nH]nc2C)cc1OC	none
COc1cccc(NC(=O)CN(C)C(=O)c2cccc(S(=O)(=O)N3CCN(c4ccccc4)CC3)c2)c1	Nrf2 block inconclusive
O=C(CN1C(=O)CCC1=O)c1ccc(-c2ccccc2)cc1	Nrf2 block inconclusive
CN(C(=O)c1ccc(NC(=O)Cc2cccc(NC(=O)C3CCCN(C(=O)C4CCCC4)C3)c2)cc1)C1CCCC1 (stereo unspecified)	Nrf2 block 18.4µM
CC(CNC(=O)Cn1ccc2cc(S(=O)(=O)N3CCCCCC3)ccc21)c1ccccc1 (stereo unspecified)	Nrf2 block 21µM, S2 tox inconclusive
O=C(Nc1nc(-c2ccccc2)c(C(=O)c2ccccc2)s1)c1ccc(S(=O)(=O)N2CCCCC2)cc1	Nrf2 block 14.6µM
CCCCCCN1C[C@H](O)[C@@H](n2cc(-c3ccc(F)cc3)nn2)C[C@@H]1c1ccccc1	S2 tox 17.8µM (no result: Nrf2 block, A549 tox)
Cc1ccccc1CN(c1ccc(C(=O)N2CCc3ccccc3C2)cc1)S(C)(=O)=O	Nrf2 block 15µM
Cc1ccc([N+](=O)[O-])cc1NC(=O)c1ccc2c(c1)OCO2	none (no result: ATXN2 expr inh)
Cc1ccc(C(=O)c2oc3ccccc3c2NC(=O)c2cc(-c3cc(C)ccc3O)n[nH]2)cc1	Nrf2 block 25.9µM
CC(=O)c1cc(C(=O)Nc2ccccc2C(=O)O)oc1C	none (no result: Nrf2 block)
CCOC(=O)c1ccc(N2C(=O)c3n[nH]c(C)c3C2c2ccc(CC)cc2)cc1 (stereo unspecified)	none
O=C(C1CC(=O)N(c2ccc(F)cc2)C1)N1CCN(c2ccc(F)cc2)CC1 (stereo unspecified)	none
Cc1ccc(NS(=O)(=O)c2ccc3c(c2)C(=O)c2ccccc2C3=O)c(C)c1	none
COc1ccc(-c2nnc(Nc3ccc(OCC(N)=O)cc3)c3ccccc23)cc1	none
NS(=O)(=O)c1ccc(N2N=C(c3ccccc3)CC2c2ccccc2)cc1 (stereo unspecified)	Nrf2 block inconclusive
CO/N=C/NC(=O)NOCc1ccc(Cl)cc1Cl	none
O=C(CN(c1cccc(C(F)(F)F)c1)S(=O)(=O)c1ccc(Cl)c([N+](=O)[O-])c1)NCc1ccc(F)cc1	ATXN2 expr inh inconclusive, Nrf2 activator inconclusive, S2 tox 31.6µM
CN(C(=O)c1coc(=O)c2ccccc12)c1ccc(F)cc1	Nrf2 block 23µM
O=C(Cc1c(Cl)cccc1Cl)OCc1ccccn1	none
CN(C(=O)c1ccc(NC(=O)Cc2ccc(NC(=O)C3CCCN(C(=O)CCc4ccccc4)C3)cc2)cc1)C1CC1 (stereo unspecified)	Nrf2 block 11.6µM
Cc1c(Nc2cc(Cl)c3nonc3c2[N+](=O)[O-])c(=O)n(-c2ccccc2)n1C	Nrf2 block inconclusive, A549 tox inconclusive, ATXN2 expr inh inconclusive, S2 tox 28µM
COc1ccccc1OCC(=O)Nc1ccc(CSc2ccccc2)cc1C	Nrf2 block 10µM
C#CCOCCOCCOCCNc1nc(N2CCN(C(=O)CCCCCCCCCCNC(=O)Cn3cc(CCCCCN)nn3)CC2)nc(N2CCN(C(=O)CCCCCCCCCCNC(=O)[C@H](CO)n3cc(CCCCCN)nn3)CC2)n1	none
Cc1ccc(N(C)C(=O)N2CCN(S(=O)(=O)c3c(C)cc(C)cc3C)CC2)cc1	none (no result: ATXN2 expr inh, S2 tox)
